The target in this assay is DNA dC->dU-editing enzyme APOBEC-3G (Homo sapiens) (UniProt Q9HC16). The assay is described as follows: APOBEC3G deaminase inhibitor retest, confirmation, biochemical, fluorescence, single-stranded DNA substrate, single concentration (AID 493152). Conditions: recombinant A3G ssDNA deaminase, UDG/FAM-TAMRA fluorescence; at 20 µM; stronger effect = higher value.

The list shows a part of the results. The source made the active and inactive calls.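 The calls were made as follows: active = inhibition reaching a set limit in any replicate at 20 µM, the limit being 80% of the first screen's; inactive = the rest.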

DNA dC->dU-editing enzyme APOBEC-3G (Homo sapiens), sequence (Q9HC16 whole entry, looked up): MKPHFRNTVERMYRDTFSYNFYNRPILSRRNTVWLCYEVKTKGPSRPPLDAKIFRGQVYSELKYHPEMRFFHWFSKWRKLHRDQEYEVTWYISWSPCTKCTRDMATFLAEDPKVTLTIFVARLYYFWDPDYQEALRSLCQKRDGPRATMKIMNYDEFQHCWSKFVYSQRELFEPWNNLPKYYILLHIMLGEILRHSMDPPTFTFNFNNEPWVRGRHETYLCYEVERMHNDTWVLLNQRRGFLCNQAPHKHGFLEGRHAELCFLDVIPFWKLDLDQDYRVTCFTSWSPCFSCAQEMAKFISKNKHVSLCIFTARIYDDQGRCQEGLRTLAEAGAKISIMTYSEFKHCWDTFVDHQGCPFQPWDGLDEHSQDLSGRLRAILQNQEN

As for `COC(=O)N(c1ccc(OC)cc1)P1(=S)OCCC(C)O1` (stereo unspecified), the inhibition (in general, the percentage by which the read-out fell short of the control) is 42.1% (active).

The values above are taken from PubChem BioAssay AID493152 (Sanford-Burnham Center for Chemical Genomics, 2011).
